Here are results for 13 compounds from PubChem BioAssay AID504797 (The Scripps Research Institute Molecular Screening Center, 2011).

For this assay, the target named is cAMP-dependent protein kinase type II-beta regulatory subunit (Homo sapiens) (UniProt P31323). Briefly: activators of PKA-R2B holoenzyme, confirmation, biochemical, fluorescence polarization, human (AID 504797). To be noted: PKA-R2B complex, at 11.4 µM, stronger effect = higher value.

The list shows a part of the results. Values without a mark were called inactive. Activity calls are given as the source filed them. No stated cut-off is given here; in the data, active means activation above about 19%; inactive means the rest. Residues, ends and D or L forms follow the SMILES beside them.

Chain of cAMP-dependent protein kinase type II-beta regulatory subunit (Homo sapiens) (P31323 whole entry, looked up): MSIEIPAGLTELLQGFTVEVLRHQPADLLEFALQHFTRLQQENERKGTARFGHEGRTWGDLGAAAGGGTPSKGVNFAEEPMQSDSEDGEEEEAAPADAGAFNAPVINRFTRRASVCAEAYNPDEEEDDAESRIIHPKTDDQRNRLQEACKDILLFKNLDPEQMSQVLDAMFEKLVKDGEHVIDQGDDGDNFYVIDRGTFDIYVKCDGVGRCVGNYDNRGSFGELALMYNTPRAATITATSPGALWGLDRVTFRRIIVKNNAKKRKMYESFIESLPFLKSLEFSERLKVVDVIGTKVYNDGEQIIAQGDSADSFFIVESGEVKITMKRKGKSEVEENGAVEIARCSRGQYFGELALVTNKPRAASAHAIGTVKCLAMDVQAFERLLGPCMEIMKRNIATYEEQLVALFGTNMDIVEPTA

As for `COc1cccc(Nc2nnc(SCC(=O)N3CC(C)OC(C)C3)s2)c1` (stereo not drawn), the activation is 1.96%. Under `COc1ccc(C/C(C)=N/NC(=O)c2ccncc2)cc1` stands 0.21%; under `O=C(CCCN1C(=O)c2cccc3cccc(c23)C1=O)N1CCN(Cc2ccc3c(c2)OCO3)CC1`, -2.59%. Under `O=S(=O)(NCCNS(=O)(=O)c1ccccc1)c1ccccc1` stands 4.44%; under `O=C(CN(C(=O)CCC(=O)Nc1nccs1)c1ccc(F)cc1)NCc1ccc2c(c1)OCO2`, 3.19%; under `O=C(CNC(=O)c1ccccc1)NCC(=O)OCC(=O)c1ccccc1` (HELM PEPTIDE1{[O=C(c1ccccc1)[*:2]].G.G.[O=C(CO[*:1])c1ccccc1]}$$$$V2.0), 3.61%.

Regarding `COc1ccc(CC(NC(C)=O)C(=O)NC2CCN(C(=O)c3ccc(Cl)cc3)CC2)cc1` (stereo not drawn), the activation is 2.1%. The figure for `O=C(O)C1=C(C(=O)O)C2CCC1C2` is -0.5%; for `COc1ccc([N+](=O)[O-])cc1C1NN=C(c2cccc3ccccc23)S1` (stereo not drawn) it is 1.59%. The figure for `CC(C)(C)c1ccc(C(=O)N2CCC(C(=O)N3CCCCC3)CC2)cc1` is -0.14%. The figure for `N#Cc1ccccc1CN1C(=O)S/C(=C/c2cccn2-c2cccc(C(=O)O)c2)C1=O` is 19.4% (active); for `CCCC(=O)Nc1ncnc2c1ncn2[C@@H]1O[C@@H]2OP(=O)(O)OC[C@H]2[C@H]1OC(=O)CCC` it is 36.6% (active). Regarding `CC(C)(C)c1nnc(N/N=C/c2ccc(O)cc2)n(N)c1=O`, the activation was 3.54%.
